Assay results taken from PubChem BioAssay (Tox21).
Where “and” joins values, the source holds several entries; their conditions need not be identical. Equal values may be shown once. Inconclusive results are not listed. Entries that show only a call come without a potency. More than one record can exist for a structure, and the calls need not agree. Calls of active or inactive are those of the source. Calls follow the shape of the dose curve; as a rule, active = well fitted curve in the direction sought with a large enough effect in the repeat runs; inconclusive = weak or mixed curves; inactive = no such curve, though single readings can be large; an effect the other way counts as inactive or inconclusive.

Columns and labels:
[1] = A CellTox Green Cytotoxicity Assay to monitor cytotoxicity in HEK293 cells - 40 hour (AID 1224871); also: nearly all actives have a fitted effect of over 45% in size
How it was run: (§1)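 Real-time, in one plate: 600 HEK293 cells/well with dead-cell DNA dye, pinned compound after 5 h, 37 C incubation over 40 h; viable cells give no appreciable fluorescence.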

[2] = qHTS RealTime-Glo MT Cell Viability Assay in HEK293 cells - 16 hour (AID 1224872); also: nearly all actives have a fitted effect of over 50% in size; also: potency is read from the fitted curve at half-maximal effect
How it was run: (§2)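 Quantitative high-throughput screen of the Tox21 10K library in HEK293: cells and RealTime-Glo reagents plated together, compound added at 5 h, luminescence monitored through 40 h at 37 C.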

[3] = qHTS RealTime-Glo MT Cell Viability Assay in HepG2 cells - 8 hour (AID 1224873); also: nearly all actives have a fitted effect of over 55% in size
How it was run: (§3)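 HepG2 cells mixed with RealTime-Glo MT reagents (NanoLuc plus cell-permeant prosubstrate) were seeded at 600 cells/well, incubated 5 h at 37 C/5% CO2, then pinned with compounds in DMSO; nonlytic luminescence tracked viability during 40 h treatment.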

[4] = qHTS RealTime-Glo MT Cell Viability Assay in HEK293 cells - 40 hour (AID 1224874); conditions: RealTime-Glo luminescence; max response: stronger effect = lower value; also: nearly all actives have a fitted effect of over 50% in size; also: potency is read from the fitted curve at half-maximal effect
How it was run: (§4)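 Kinetic, non-lysing viability readout. Seed HEK293 (600/well) with reagent, incubate 5 h at 37 C/5% CO2, pin 23 nL compound in DMSO, incubate at 37 C, read luminescence at 0, 8, 16, 24, 32, 40 h.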

[5] = A CellTox Green Cytotoxicity Assay to monitor cytotoxicity in HEK293 cells - 24 hour (AID 1224875); also: series mostly up to about 77 µM; nearly all actives have a fitted effect of over 45% in size
How it was run: as §1

[6] = A CellTox Green Cytotoxicity Assay to monitor cytotoxicity in HepG2 cells - 16 hour (AID 1224876); also: nearly all actives have a fitted effect of over 45% in size
How it was run: (§5)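 Cytotoxicity was tracked as dead-cell DNA fluorescence in HepG2 cells treated with test compounds at 37 C; each time-point value comes from one kinetic series spanning 0, 8, 16, 24, 32 and 40 h.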

[7] = qHTS RealTime-Glo MT Cell Viability Assay in HepG2 cells - 32 hour (AID 1224877); also: nearly all actives have a fitted effect of over 55% in size
How it was run: (§6)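 Compound treatment began 5 h after plating HepG2 cells (600/well) with NanoLuc luciferase and prosubstrate. Plates stayed at 37 C for 40 h; luminescence was captured at six time points, 0 h through 40 h.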

[8] = A CellTox Green Cytotoxicity Assay to monitor cytotoxicity in HepG2 cells - 24 hour (AID 1224878); also: nearly all actives have a fitted effect of over 45% in size
How it was run: as §5

[9] = A CellTox Green Cytotoxicity Assay to monitor cytotoxicity in HepG2 cells - 40 hour (AID 1224879); also: nearly all actives have a fitted effect of over 40% in size
How it was run: as §5

[10] = qHTS RealTime-Glo MT Cell Viability Assay in HEK293 cells - 0 hour (AID 1224880)
How it was run: as §4

[11] = A CellTox Green Cytotoxicity Assay to monitor cytotoxicity in HEK293 cells - 32 hour (AID 1224881); also: nearly all actives have a fitted effect of over 40% in size
How it was run: as §1

[12] = A CellTox Green Cytotoxicity Assay to monitor cytotoxicity in HepG2 cells - 0 hour (AID 1224882); also: nearly all actives have a fitted effect of over 35% in size
How it was run: as §5

[13] = A CellTox Green Cytotoxicity Assay to monitor cytotoxicity in HepG2 cells - 32 hour (AID 1224883); also: nearly all actives have a fitted effect of over 50% in size
How it was run: as §5

[14] = A CellTox Green Cytotoxicity Assay to monitor cytotoxicity in HEK293 cells - 8 hour (AID 1224884); also: nearly all actives have a fitted effect of over 35% in size
How it was run: as §1

[15] = qHTS RealTime-Glo MT Cell Viability Assay in HepG2 cells - 16 hour (AID 1224885); also: nearly all actives have a fitted effect of over 50% in size
How it was run: as §6

[16] = qHTS RealTime-Glo MT Cell Viability Assay in HEK293 cells - 24 hour (AID 1224886); also: nearly all actives have a fitted effect of over 50% in size; also: potency is read from the fitted curve at half-maximal effect
How it was run: as §2

[17] = qHTS RealTime-Glo MT Cell Viability Assay in HEK293 cells - 8 hour (AID 1224887)
How it was run: as §4

[18] = qHTS RealTime-Glo MT Cell Viability Assay in HepG2 cells - 0 hour (AID 1224889); also: nearly all actives have a fitted effect of over 50% in size; also: potency is read from the fitted curve at half-maximal effect
How it was run: as §6

[19] = qHTS RealTime-Glo MT Cell Viability Assay in HepG2 cells - 40 hour (AID 1224870); also: nearly all actives have a fitted effect of over 50% in size
How it was run: as §3

[20] = A CellTox Green Cytotoxicity Assay to monitor cytotoxicity in HEK293 cells - 16 hour (AID 1224888); also: nearly all actives have a fitted effect of over 35% in size
How it was run: as §1

In the case of `CC(=O)Oc1ccccc1C(=O)O`, the Potency [1] is reported as “inactive”, the Potency [2] is reported as “inactive” and the outcome [3] is reported as “inactive”. For the same compound, the max response [4] was -0.0178% (inactive) and 14.7% (inactive) and 2.62% (inactive), the Potency [5] was “inactive” and the Potency [6] was “inactive”. The outcome [7] was “inactive”, the Potency [8] was “inactive” and the Potency [9] was “inactive”. The Potency [10] was “inactive”, the Potency [11] was “inactive” and the Potency [12] was “inactive”. The Potency [13] was “inactive”, the Potency [14] was “inactive” and the Potency [15] was “inactive”. For the same compound, the Potency [16] was “inactive”, the Potency [17] was “inactive” and the Potency [18] was “inactive”.

With `O=C(O)CN(CC(=O)O)CC(=O)O` the outcome [19] was “inactive”, the Potency [1] was “inactive” and the Potency [2] was “inactive”. The outcome [3] was “inactive”, the max response [4] was 3.36% (inactive) and 17.8% (inactive) and the Potency [6] was “inactive”. The outcome [7] was “inactive”, the Potency [8] was “inactive” and the Potency [9] was “inactive”. The Potency [11] was “inactive”, the Potency [12] was “inactive” and the Potency [14] was “inactive”. For the same compound, the Potency [15] was “inactive”, the Potency [16] was “inactive” and the Potency [17] was “inactive”. The Potency [20] was “inactive” and the Potency [18] was “inactive”.

With `CC(=O)/C=C/C1=C(C)CCCC1(C)C` the outcome [19] was “inactive”, the Potency [1] was “inactive” and the Potency [2] was “inactive”. The outcome [3] was “inactive”, the max response [4] was -10% (inactive) and 2.42% (inactive) and 0.0931% (inactive) and the Potency [6] was “inactive”. The outcome [7] was “inactive”, the Potency [8] was “inactive” and the Potency [9] was “inactive”. The Potency [10] was “inactive”, the Potency [11] was “inactive” and the Potency [12] was “inactive”. For the same compound, the Potency [14] was “inactive”, the Potency [15] was “inactive” and the Potency [16] was “inactive”. The Potency [17] was “inactive”, the Potency [20] was “inactive” and the Potency [18] was “inactive”.

For `COc1ccccc1NC(=O)CC(C)=O`, the outcome [19] was “inactive”, the Potency [1] was “inactive” and the Potency [2] was “inactive”. The outcome [3] was “inactive”, the max response [4] was -0.191% (inactive) and 6.19% (inactive) and the Potency [6] was “inactive”. For the same compound, the outcome [7] was “inactive”, the Potency [8] was “inactive” and the Potency [9] was “inactive”. For the same compound, the Potency [11] was “inactive”, the Potency [12] was “inactive” and the Potency [13] was “inactive”. For the same compound, the Potency [14] was “inactive”, the Potency [15] was “inactive” and the Potency [17] was “inactive”. For the same compound, the Potency [18] was “inactive”.

In the case of `c1ccc2[nH]c(-c3cscn3)nc2c1`, the outcome [19] is reported as “inactive”, the Potency [1] is reported as “inactive” and the outcome [3] is reported as “inactive”. The max response [4] was -21.8% (inactive), the Potency [5] was “inactive” and the Potency [6] was “inactive”. For the same compound, the outcome [7] was “inactive”, the Potency [8] was “inactive” and the Potency [9] was “inactive”. For the same compound, the Potency [10] was “inactive”, the Potency [11] was “inactive” and the Potency [12] was “inactive”. The Potency [13] was “inactive”, the Potency [14] was “inactive” and the Potency [15] was “inactive”. For the same compound, the Potency [16] was “inactive”, the Potency [17] was “inactive” and the Potency [18] was “inactive”.

With `CN/C(=C\[N+](=O)[O-])NCCSCc1ccc(CN(C)C)o1` the outcome [19] was “inactive”, the Potency [1] was “inactive” and the Potency [2] was “inactive”. For the same compound, the outcome [3] was “inactive”, the max response [4] was 4.86% (inactive) and 0.756% (inactive) and the Potency [6] was “inactive”. The outcome [7] was “inactive”, the Potency [8] was “inactive” and the Potency [9] was “inactive”. The Potency [11] was “inactive”, the Potency [12] was “inactive” and the Potency [14] was “inactive”. The Potency [15] was “inactive”, the Potency [16] was “inactive” and the Potency [17] was “inactive”. The Potency [18] was “inactive”.

With `C[C@]12C[C@H](O)[C@H]3[C@@H](CCC4=CC(=O)CC[C@@]43C)[C@@H]1CC[C@@H]2C(=O)CO` the outcome [19] was “inactive”, the Potency [1] was “inactive” and the Potency [2] was “inactive”. The outcome [3] was “inactive”, the max response [4] was -9.57% (inactive) and the Potency [6] was “inactive”. The outcome [7] was “inactive”, the Potency [8] was “inactive” and the Potency [9] was “inactive”. The Potency [11] was “inactive”, the Potency [12] was “inactive” and the Potency [13] was “inactive”. The Potency [14] was “inactive”, the Potency [15] was “inactive” and the Potency [17] was “inactive”. For the same compound, the Potency [20] was “inactive” and the Potency [18] was 9.79 µM (active) and 3.47 µM (active) and 9.52 µM (active).

For `CC(C)(C)CC(C)(C)c1ccc(O)c(-n2nc3ccccc3n2)c1`, the Potency [1] was “inactive”, the Potency [2] was 44.3 µM (active) and inactive and the outcome [3] was “inactive”. The Potency [4] was 49.7 µM (active), the max response [4] was -13.8% (inactive) and -3.1% (inactive) and the Potency [5] was “inactive”. The Potency [6] was “inactive”, the outcome [7] was “inactive” and the Potency [8] was “inactive”. For the same compound, the Potency [9] was “inactive”, the Potency [10] was “inactive” and the Potency [11] was “inactive”. For the same compound, the Potency [12] was “inactive”, the Potency [13] was “inactive” and the Potency [14] was “inactive”. The Potency [15] was “inactive”, the Potency [17] was “inactive” and the Potency [20] was “inactive”. For the same compound, the Potency [18] was “inactive”.

With `COC(=O)C1CCC(C(=O)OC)CC1` (centres undefined) the outcome [19] was “inactive”, the Potency [1] was “inactive” and the Potency [2] was “inactive”. The outcome [3] was “inactive”, the max response [4] was 7.05% (inactive) and -2.3% (inactive) and 3.36% (inactive) and the Potency [6] was “inactive”. The outcome [7] was “inactive”, the Potency [8] was “inactive” and the Potency [9] was “inactive”. For the same compound, the Potency [11] was “inactive”, the Potency [12] was “inactive” and the Potency [14] was “inactive”. The Potency [15] was “inactive”, the Potency [16] was “inactive” and the Potency [17] was “inactive”. The Potency [18] was “inactive”.

In the case of `Cc1cnc(NC(=O)C2=C(O)c3ccccc3S(=O)(=O)N2C)s1`, the outcome [19] is reported as “inactive”, the Potency [1] is reported as “inactive” and the Potency [2] is reported as “inactive”. The outcome [3] was “inactive”, the max response [4] was 6.82% (inactive) and -5.33% (inactive) and 4.88% (inactive) and the Potency [6] was “inactive”. For the same compound, the outcome [7] was “inactive”, the Potency [8] was “inactive” and the Potency [9] was “inactive”. For the same compound, the Potency [11] was “inactive”, the Potency [12] was “inactive” and the Potency [13] was “inactive”. For the same compound, the Potency [14] was “inactive”, the Potency [15] was “inactive” and the Potency [16] was “inactive”. For the same compound, the Potency [17] was “inactive”, the Potency [20] was “inactive” and the Potency [18] was “inactive”.

With `O=c1c(-c2ccc(O)cc2)coc2cc(O)cc(O)c12` the Potency [1] was “inactive”, the Potency [2] was 21.9 µM (active) and the outcome [3] was “inactive”. The Potency [4] was 19.2 µM (active) and 19.5 µM (active), the Potency [5] was “inactive” and the Potency [6] was “inactive”. For the same compound, the outcome [7] was “inactive”, the Potency [8] was “inactive” and the Potency [9] was “inactive”. For the same compound, the Potency [10] was “inactive”, the Potency [11] was “inactive” and the Potency [12] was “inactive”. The Potency [13] was “inactive”, the Potency [14] was “inactive” and the Potency [15] was “inactive”. The Potency [16] was 24.5 µM (active), the Potency [20] was “inactive” and the Potency [18] was “inactive”.

For `CCN1CCCC1=O`, the outcome [19] was “inactive”, the Potency [1] was “inactive” and the Potency [2] was “inactive”. The outcome [3] was “inactive”, the max response [4] was 0.414% (inactive) and 1.37% (inactive) and the Potency [6] was “inactive”. The outcome [7] was “inactive”, the Potency [8] was “inactive” and the Potency [9] was “inactive”. For the same compound, the Potency [11] was “inactive”, the Potency [12] was “inactive” and the Potency [14] was “inactive”. The Potency [15] was “inactive”, the Potency [17] was “inactive” and the Potency [20] was “inactive”. For the same compound, the Potency [18] was “inactive”.

For `CC(C)=CCC/C(C)=C/CO`, the outcome [19] was “inactive”, the Potency [1] was “inactive” and the Potency [2] was “inactive”. For the same compound, the outcome [3] was “inactive”, the max response [4] was 7.58% (inactive) and 13.8% (inactive) and -0.309% (inactive) and the Potency [6] was “inactive”. For the same compound, the outcome [7] was “inactive”, the Potency [8] was “inactive” and the Potency [9] was “inactive”. The Potency [11] was “inactive”, the Potency [12] was “inactive” and the Potency [14] was “inactive”. For the same compound, the Potency [15] was “inactive”, the Potency [16] was “inactive” and the Potency [17] was “inactive”. For the same compound, the Potency [20] was “inactive” and the Potency [18] was “inactive”.
